An excerpt weighted towards active compounds, which were near 19% of everything screened.
TGFb inhibitor: TGF-b pathway inhibition. HepG2 CAGA-GFP TGF-b/SMAD3 reporter, GFP fluorescence, 18 h; TGF-beta stimulated, 500 pg/mL final. Potency, µM (doses to about 46.1 µM), actives largely listed as inhibitors. hit rate 1.2% among 410,000; further: nearly all actives have a fitted effect of over 65% in size
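Inhibition was scored as loss of TGF-beta-induced (500 pg/mL final, 18 hours, 37 degrees C) GFP in HEPG2 cells carrying a CAGA-GFP reporter, in DMEM with 1% FBS. Well GFP was summed per cell; Activity was normalised to unstimulated and stimulated DMSO wells, then concentration-response fitting.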
TDP1 cell noCPT: qHTS for Inhibitors of human tyrosyl-DNA phosphodiesterase 1 (TDP1): qHTS in cells in absence of CPT | AID 686978, 2013 | DT40 Tdp1-/- hTDP1 cells, no CPT, ATP luminescence, 48 h | hit rate 15% among 420,000 | Potency, µM (top dose mostly 46.2 µM), usual class: inhibitors; further: nearly all actives have a fitted effect of over 55% in size
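Luminescent ATP content (CellTiter-Glo) served as the growth readout. Knockout chicken DT40 cells expressing human TDP1 were exposed to compounds without camptothecin for a minimum 48 hr at 37 °C.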
IL1B secr inh: blocks inflammasome-driven IL-1 beta release; hit rate 4.7% among 360,000; THP-1 LPS/ATP IL-1B secretion, AlphaLISA, 16 h; hits give low values; activity change, % at 57.5 µM; in the data active means activity change below about -50%; inconclusive means mostly about -30% to -49%
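Secreted IL-1B measured by AlphaLISA bead assay after 16 h compound exposure of THP-1 cells; compounds (final up to 57.5 uM) added 1 h before LPS (250 ng/mL) and ATP (1.25 mM) stimulation; lower signal means less secretion.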
TDP1 block: TDP1 (human) enzyme inhibition. Q9NUW8. recombinant TDP1, AlphaScreen DNA substrate cleavage. Potency, µM (titrated, usually from 130 µM), actives largely listed as inhibitors. hit rate 0.28% among 350,000. AID 485290; further: nearly all actives have a fitted effect of over 40% in size
Target sequence (Q9NUW8 whole entry, looked up): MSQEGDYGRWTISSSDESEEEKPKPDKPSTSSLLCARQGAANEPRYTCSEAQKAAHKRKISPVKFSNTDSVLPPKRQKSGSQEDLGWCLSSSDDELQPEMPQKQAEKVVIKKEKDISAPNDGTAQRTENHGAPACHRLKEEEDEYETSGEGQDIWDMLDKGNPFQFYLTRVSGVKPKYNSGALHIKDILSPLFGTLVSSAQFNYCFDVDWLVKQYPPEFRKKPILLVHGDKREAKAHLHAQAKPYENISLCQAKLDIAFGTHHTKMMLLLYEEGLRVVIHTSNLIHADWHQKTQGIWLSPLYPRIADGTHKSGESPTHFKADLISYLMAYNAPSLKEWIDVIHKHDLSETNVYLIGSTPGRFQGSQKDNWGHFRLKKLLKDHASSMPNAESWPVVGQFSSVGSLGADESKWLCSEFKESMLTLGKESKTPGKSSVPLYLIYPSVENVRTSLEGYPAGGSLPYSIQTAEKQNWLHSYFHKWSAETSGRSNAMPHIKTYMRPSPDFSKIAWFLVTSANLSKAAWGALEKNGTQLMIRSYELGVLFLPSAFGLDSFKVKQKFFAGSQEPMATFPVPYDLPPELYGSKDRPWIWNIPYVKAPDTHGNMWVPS
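Tdp1 1 nM final; 15 min RT w/ cpd; substrate 15 nM, 5 min; beads 10 ug/ml, 10 min; AlphaScreen read. Neg ctrl: no enzyme.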
HepG2 viability: HepG2 cytotoxicity, counter-screen for TGF-b inhibitors; Potency, µM (series often up to 46.1 µM), actives largely listed as cytotoxic; hit rate 0.76% among 410,000; AID 588856; HepG2 CAGA-GFP viability, ATP luminescence, 18 h
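HepG2 CAGA-GFP cells (1000/well, DMEM with 1% FBS) received compound, then TGF-beta at 500 pg/mL final, and were incubated 18 hours at 37 degrees C. Viability was read by CellTiter-Glo luminescence. Media-only wells were set as complete cell-killing and DMSO as no toxicity.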
TDP1 cell CPT: growth inhibition of DT40 Tdp1-/-;hTDP1 cells with camptothecin (screen for TDP1 inhibitors) | AID 686979 | Potency, µM (highest dose often 46.2 µM), hits mostly inhibitors | hit rate 12% among 420,000 | chicken DT40 Tdp1-/-;hTDP1 cells + 20 nM CPT, ATP luminescence, 48 h; further: nearly all actives have a fitted effect of over 55% in size
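Chicken DT40 Tdp1-/- cells complemented with human TDP1, 400 cells/well, exposed to compounds plus 20 nM camptothecin for at least 48 h at 37 C; viability read as ATP content by CellTiter-Glo luminescence.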
Large screens that a line does not name were inactive. Unless noted, the call rests on the fitted dose curve; in most records, active means well fitted curve in the direction sought with a large enough effect; inconclusive means small, poorly fitted or top-dose-only effect, or another doubt; inactive means no such curve, though single readings can be large; an effect the other way counts as inactive or inconclusive.

NC(C(=O)O)[C@H](O)C(=O)O (some centres undefined)	none (no result: TGFb inhibitor, IL1B secr inh, HepG2 viability)
COc1ccc(/C=N/NC(=O)Cn2nc(C)c([N+](=O)[O-])c2C)cc1	TDP1 cell noCPT inconclusive, TDP1 cell CPT 12µM
Cc1ccc(Sc2ccccc2CN(C)C)c(N)c1	none (no result: TGFb inhibitor, TDP1 cell noCPT, IL1B secr inh, HepG2 viability, TDP1 cell CPT)
Cc1ccccc1-n1nnnc1SCC(=O)N(C)C1CCS(=O)(=O)C1 (centres undefined)	none
CCOC(=O)CN(Cc1cc(OC)cc(N(C)C)c1OC)C(=O)C1CC(CO[Si](C)(C)C(C)(C)C)=CN1C(=O)OC(C)(C)C (centres undefined)	TGFb inhibitor inconclusive (no result: TDP1 cell noCPT, IL1B secr inh, TDP1 cell CPT)
CC1(C)Cc2c(sc3c2C(=O)N(c2ccccc2)C2=NCCN23)CS1	none
CC[C@]12c3[nH]c4ccc(Cl)cc4c3CCN1C(=O)[C@@H](CC(=O)NC(C)(C)C)C[C@@H]2C(=O)N1CCN(C(=O)c2ccco2)CC1	TGFb inhibitor inconclusive, TDP1 cell noCPT 18µM, TDP1 cell CPT 15µM
COc1cccc(NC(=O)CCS(=O)(=O)c2cc3c(cc2Cl)NC(=O)CO3)c1	none
CCOc1cc(N2CCOCC2)c(OCC)cc1NC(=O)CN1C(=O)NC2(CCCCC2)C1=O	none
COc1cccc(NC(=O)C2CCN(S(=O)(=O)c3ccc4c(c3)CC(C)N4C(C)=O)CC2)c1 (centres undefined)	TDP1 cell noCPT inconclusive, TDP1 cell CPT 15µM
CCN(c1ccccc1)c1nnc(NC(=O)Nc2ccc(Br)c(C)c2)s1	TDP1 cell noCPT 4.1µM, TDP1 cell CPT 3.3µM (no result: IL1B secr inh)
CCc1ccc(C2CC(c3ccccc3)Nc3nc(N)nn32)cc1 (centres undefined)	none (no result: TDP1 block)
Cc1nc(C)c(-c2ccc(SCC(=O)Nc3cccc(F)c3)nn2)s1	TGFb inhibitor inconclusive, TDP1 cell noCPT 23µM, TDP1 cell CPT 16µM
C=CCc1cc(Cl)ccc1OCCNCCCOC	TDP1 cell noCPT inconclusive, IL1B secr inh inconclusive, TDP1 cell CPT inconclusive
COc1cc(NC(=O)c2nn(C)c3c2CS(=O)(=O)c2ccccc2-3)cc(OC)c1	TDP1 cell noCPT 16µM, TDP1 cell CPT inconclusive
Cc1ccc(S(=O)(=O)N(C)Cc2nc(-c3ccc(Br)cc3)no2)cc1	TDP1 cell noCPT 18µM, TDP1 cell CPT inconclusive (no result: TDP1 block)
Cc1ccc(S(=O)(=O)NCCC(=O)NCC(c2cccs2)N(C)C)cc1 (centres undefined)	none
O=C(Cc1csc(-c2ccc(F)cc2)n1)Nc1cccc(S(=O)(=O)NC2=NCCC2)c1	none
Cc1c(C(=O)Nc2nc3ccccc3[nH]2)oc2c(Cl)cccc12	TDP1 cell noCPT 16µM, TDP1 cell CPT inconclusive
Cc1cccc(CNc2nc(-c3ccc(C(=O)N(C)C)cc3)nc3ccccc23)c1	TDP1 cell noCPT 2.9µM, TDP1 cell CPT 23µM (no result: TGFb inhibitor, IL1B secr inh, HepG2 viability)
CCO[C@H](Cc1ccc(OCCc2ccc(OS(C)(=O)=O)cc2)cc1)C(=O)O	none (no result: TGFb inhibitor, IL1B secr inh, TDP1 block, HepG2 viability)
CN(C)S(=O)(=O)c1ccc(NCC2COc3ccccc3O2)c([N+](=O)[O-])c1 (centres undefined)	TGFb inhibitor inconclusive, TDP1 cell noCPT 23µM, TDP1 cell CPT 16µM
COc1ccc(-c2nnc(CSc3nc4ccccc4c(=O)n3C)o2)cc1OC	TDP1 cell noCPT 21µM, TDP1 cell CPT 15µM
COc1ccc(-c2cc(-c3cc(OC)ccc3O)[nH]n2)cc1	TGFb inhibitor inconclusive, TDP1 cell noCPT inconclusive, TDP1 cell CPT 21µM
COc1cccc(C(=O)Nc2ccc3c(c2)CCCN3C(=O)c2cccs2)c1OC	TDP1 cell noCPT 13µM, IL1B secr inh inconclusive, TDP1 cell CPT 16.4µM
Cc1ccc2nc(Cl)c(CN(Cc3cccs3)C(=O)C3CC3)cc2c1	TGFb inhibitor inconclusive, TDP1 cell CPT inconclusive
CCCSc1ccc([C@@H]2[C@H]3C(=O)N(CC)C(=O)[C@H]3[C@]3(C(=O)OC)CCCN23)cc1	TDP1 cell noCPT inconclusive, TDP1 cell CPT inconclusive
CCN(CC)CCNC(=O)c1ccc2c(=O)n3nc(Nc4cccc(Cl)c4C)sc3nc2c1	TDP1 cell noCPT 2.6µM, TDP1 cell CPT 4.6µM (no result: IL1B secr inh)
CN(C)C(=O)c1ccc(-c2nc(Nc3ccc(F)cc3)c3ccccc3n2)cc1	TDP1 cell noCPT 23µM, TDP1 cell CPT inconclusive (no result: TGFb inhibitor, IL1B secr inh, TDP1 block, HepG2 viability)
COc1ccc(-c2c(C#Cc3ccsc3)c3cc(Br)ccc3n2C)cc1	TDP1 cell noCPT 21µM, TDP1 cell CPT inconclusive
Cc1ccccc1C(=O)Nc1cccc(OCc2cc(=O)n3c4c(sc3n2)CCCC4)c1	none (no result: IL1B secr inh)
CC(C)CC(NC(=O)C1CCC(C)CC1)C(=O)N1CCN(c2ccccn2)CC1 (centres undefined)	TDP1 cell noCPT 23.1µM, TDP1 cell CPT 16.4µM
Cc1cccc(C)c1NC(=O)CN1CCN(CCCC(c2ccc(F)cc2)c2ccc(F)cc2)CC1	TGFb inhibitor inconclusive, TDP1 cell noCPT 5.8µM, IL1B secr inh -60, HepG2 viability 11µM, TDP1 cell CPT 7.3µM
COc1cc(OC)c(NC(=O)CSC2=Nc3ccccc3N=C(c3ccc(F)cc3)C2)cc1Cl	TDP1 cell noCPT inconclusive, TDP1 cell CPT inconclusive (no result: IL1B secr inh)
O=C(O)C1CCN(S(=O)(=O)c2ccc(Cl)s2)CC1	none
CCCN(Cc1cccs1)C(=O)Nc1ccc(F)c(Cl)c1	TGFb inhibitor inconclusive, TDP1 cell noCPT inconclusive, TDP1 cell CPT inconclusive (no result: IL1B secr inh)
